# Values joined by “and” are separate entries in the source; they are usually repeats but may differ in a detail not shown here. Equal entries are not always repeated. Structures can show the parent of a compound that is named as a salt.
# Columns and labels:
# Assay in all cases: cell viability relative to vehicle control; higher = less cytotoxic
# Settings in all cases: 10 µM
# K562 = test system: K562
# Procedure, shortened: (§1)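 Mutant clones made by CRISPR editing and their isogenic wild-type counterparts, from four leukaemia lines, were exposed to a single 10 µM dose of each library compound for 48 h. The supernatant was then removed and CellTiter-Glo luminescence was read. Viability was reported as percent of the on-plate vehicle control.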
# MARIMO = test system: MARIMO
# Procedure, shortened: as §1
# MOLM14 = test system: MOLM14
# Procedure, shortened: as §1
# OCI-AML2 = test system: OCI-AML2
# Procedure, shortened: as §1
SMILES,cell viability (K562; SRSF2 genotype: SRSF2 P95H/wt),cell viability (K562; SRSF2 genotype: SRSF2 wt/wt) [%],cell viability (MARIMO; SRSF2 genotype: SRSF2 P95H/wt) [%],cell viability (MARIMO; SRSF2 genotype: SRSF2 wt/wt) [%],cell viability (MOLM14; SRSF2 genotype: SRSF2 P95H/wt) [%],cell viability (MOLM14; SRSF2 genotype: SRSF2 wt/wt) [%],cell viability (OCI-AML2; SRSF2 genotype: P95H/wt) [%],cell viability (OCI-AML2; SRSF2 genotype: wt/wt) [%]
O=P1(N(CCCl)CCCl)NCCCO1 (stereo not given) [Cyclophosphamide monohydrate],105% and 103%,108,94.6,106,99.2,102,100,106
CC[C@H]1[C@@H]2C[C@H]3[C@@H]4N(C)c5ccccc5[C@]45C[C@@H]([C@@H]2[C@H]5O)N3[C@@H]1O [Ajmaline],95.7% and 94%,98.5,90.6,96.2,94.6,98.4,93.9,97.9
CC(=O)O[C@@H]1[C@H]2[C@@H](OC(=O)Cc3ccccc3)[C@@H](C)C[C@]2(OC(C)=O)C(=O)/C(C)=C/[C@@H]2[C@H](CC[C@]13CO3)C2(C)C [Euphorbia factor L1],105% and 96.6%,100,89.8,102,102,104,95.9,105
CC(C)=CCCC(C)(O)C1CCC2(C)C1C(O)CC1C3(C)CCC(O)C(C)(C)C3C(OC3OC(CO)C(O)C(O)C3O)CC12C [(20R)-Ginsenoside Rh1],101% and 98.6%,103,111,98.8,115,107,107,108
O=C(C[S+]([O-])C(c1ccccc1)c1ccccc1)NO (stereo not given) [Adrafinil],95.6% and 94.3%,103,92.9,96.4,95.3,102,91.8,110
CN1c2ccccc2C(NCCCCCCC(=O)O)c2ccc(Cl)cc2S1(=O)=O (stereo not given) [Tianeptine sodium],99.4% and 97.1%,97.6,106,108,107,101,98.4,111
O=C1C=CC[C@@H]2[C@H]3CCCN4CCC[C@@H](CN12)[C@@H]34 [Sophocarpine],103% and 107%,102,108,111,106,106,98.4,108
CC(C)[C@]12O[C@H]1[C@@H]1O[C@]13[C@]1(O[C@H]1C[C@H]1C4=C(CC[C@@]13C)C(=O)OC4)[C@@H]2O [Triptolide],5.55% and 15%,8.7,10.4,6.31,2.33,0.54,5.79,16
CCN1CCN(C(=O)Cc2ccc(Nc3ncc(F)c(Nc4ccc(C(=O)Nc5ccccc5Cl)cc4)n3)cc2)CC1 [Aurora A Inhibitor I],0.7% and 0.51%,15.3,0.53,3.65,0.41,0.49,4.67,4.81
CCC12C=CCN3CC[C@@]4(c5ccc(OC)cc5N(C)[C@H]4[C@@](O)(C(=O)OC)[C@@H]1OC(C)=O)[C@@H]32 (stereo not given in full) [Vindoline],96.8% and 99.8%,99.4,101,107,105,105,103,116
Cc1cc(SCc2sc(-c3ccc(C(F)(F)F)c(F)c3)nc2C)ccc1OCC(=O)O,100% and 101%,105,106,112,99.7,103,95.9,101
CCN(Cc1ccc(Cl)nc1)/C(=C/[N+](=O)[O-])NC [Nitenpyram],98.8% and 88.3%,99.9,94.5,99,97.7,98.6,95.2,99.8
CNC(C)Cc1ccccc1OC (stereo not given) [Methoxyphenamine Hydrochloride],98% and 100%,106,100,104,106,102,107,101
CCO[C@H]1O[C@@H]2O[C@@]3(C)CC[C@H]4[C@H](C)CC[C@@H]([C@H]1C)[C@@]24OO3 [Arteether],68.2% and 63.3%,69,62.3,64.4,69.8,45.7,55.5,52.5
O=C1CC[C@@]2(O)[C@H]3Cc4ccc(O)c5c4[C@@]2(CCN3CC2CC2)[C@H]1O5 [Naltrexone HCl],98.5% and 105%,97.7,98.8,103,99.9,103,106,99.8
Cc1cc(C(=O)CN2CCCC2)c(C)n1-c1ccc(F)cc1,93.7% and 94%,89.1,80.6,98.2,83.7,94.7,88.4,85.8
c1ccc2c(c1)[I+]c1ccccc1-2 [Diphenyleneiodonium chloride (DPI)],25.4% and 25.3%,25,19.6,25.4,3.2,2.99,11.4,16.4
CCN1CC2(OC(=O)c3ccccc3NC(C)=O)CCC(OC)C34C1C(CC23)C1(O)CC(OC)C2CC4C1(O)C2OC (stereo not given) [Lappaconite Hydrobromide],102% and 86.3%,88.2,86.7,96.2,89.6,96.4,97.3,87.2
O=C(c1ccccc1O)c1[nH]c(Cl)c(Cl)c1-n1c(C(=O)c2ccccc2O)cc(Cl)c1Cl [Marinopyrrole A (Maritoclax)],12.6% and 15.9%,14.3,24.9,21.3,13.5,12.8,4.26,11.9
C[C@H]1CC[C@@H]2N(C1)C[C@H]1[C@@H]3C[C@H]4[C@@H](CC(=O)[C@H]5C[C@@H](O)CC[C@@]54C)[C@@H]3CC[C@H]1[C@]2(C)O [Imperialine],112% and 97.8%,109,103,101,105,106,101,107
C=C1CCC2C(/C=C(\C)C(=O)C3(OC(C)=O)CC(C)C(OC(=O)c4ccccc4)C3C1OC(C)=O)C2(C)C (stereo not given) [Euphorbia factor L3],48% and 62.5%,59.5,34.8,33.8,47.6,32.9,65.8,22.4

SMILES,cell viability (K562; SRSF2 genotype: SRSF2 P95H/wt),cell viability (K562; SRSF2 genotype: SRSF2 wt/wt) [%],cell viability (MARIMO; SRSF2 genotype: SRSF2 P95H/wt) [%],cell viability (MARIMO; SRSF2 genotype: SRSF2 wt/wt) [%],cell viability (MOLM14; SRSF2 genotype: SRSF2 P95H/wt) [%],cell viability (MOLM14; SRSF2 genotype: SRSF2 wt/wt) [%],cell viability (OCI-AML2; SRSF2 genotype: P95H/wt) [%],cell viability (OCI-AML2; SRSF2 genotype: wt/wt) [%]
O=c1ccc2ccc3occc3c2o1 [Isopsoralen],105% and 98.7%,105,100,101,108,110,103,97
CC(C)=CCCC(C)(O)C1CCC2(C)C1C(O)CC1C3(C)CCC(OC4OC(CO)C(O)C(O)C4O)C(C)(C)C3CCC12C [(20R)Ginsenoside Rh2],90.5% and 92.8%,96,101,102,102,96,98.5,106
c1c2c(cc3c1OCO3)-c1cc3ccc4c(c3c[n+]1CC2)OCO4 [Coptisine chloride],83.7% and 89.7%,84.2,95.4,99.8,96.2,94.3,84.5,91.7
COc1ccc(C(CN(C)C)C2(O)CCCCC2)cc1 (stereo not given) [Venlafaxine HCl],99.9%,98.7,95.8,99.7,96.9,98.6,99.8,107
CCCN1CCO[C@@H]2c3cc(O)ccc3OC[C@H]21,98% and 95.8%,92.6,97.5,97,104,101,96.5,93.2
C=C[C@@]12CN(C)[C@H]3C[C@]14C(=Nc1ccccc14)[C@@H]1C[C@@H]2[C@@H]3CO1 [Koumine],99.2% and 99.1%,98.6,102,102,104,96.2,101,101
CC(C)[C@]12O[C@H]1[C@@H]1O[C@@]13[C@@]1(C)CCC4=C(COC4=O)[C@@H]1C[C@@H]1O[C@@]13C2=O [Triptonide],5.3% and 13.3%,8.48,12.8,5.79,2.66,0.71,5.01,15.2
CC(C)C(Br)C(=O)NC(N)=O (stereo not given) [Bromisoval],99.8% and 99.2%,94.8,95.8,108,92,104,93.2,95
CN1[C@@H]2CC[C@H]1C[C@@H](OC(=O)C(CO)c1ccccc1)C2 (stereo not given in full) [Atropine sulfate monohydrate],93.4% and 94.7%,100,104,112,100,105,100,99.6
COc1ccc2c(c1)/C(=C/c1cnc[nH]1)C(=O)N2,91.8% and 96.2%,88,33.7,39.8,22.1,3.31,15.4,24.6
"CN1CCc2cc3c(cc2C1C1OC(=O)c2c1ccc1c2OCO1)OCO3 (single isomer, unassigned; (+)) [(+)-Bicuculline]",102% and 97.1%,96.5,97.6,106,99.2,99.5,93.9,96.7
CN1[C@@H]2C[C@@H](OC(=O)[C@H](CO)c3ccccc3)C[C@H]1[C@@H]1O[C@@H]12 [Scopolamine hydrobromide],97.1% and 95.9%,99.9,101,109,104,100,102,104
C[C@H]1CC[C@]2(NC1)O[C@H]1C[C@H]3[C@@H]4CC[C@H]5C[C@@H](O)CC[C@]5(C)[C@H]4CC[C@]3(C)[C@H]1[C@@H]2C [Tomatidine],92.3% and 92%,90.7,86.8,94.8,90.7,93.3,96.5,93.5
CN(C)[C@@H]1C(=O)C(C(N)=O)=C(O)[C@@]2(O)C(=O)C3=C(O)c4c(O)cccc4[C@@](C)(O)[C@H]3[C@H](O)[C@@H]12 [Oxytetracycline (Terramycin)],86.7% and 82.8%,85.9,90.8,87.4,87.5,88.3,84.5,90
COc1ccc(C=O)cc1O [Isovanillin],105% and 103%,103,108,108,106,101,104,98.2
CCOc1ccccc1-n1c(C(C)N2CCN(C(=O)COc3ccc(Cl)cc3)CC2)nc2ccccc2c1=O (stereo not given) [Erastin],,63,21.1,38.8,6.91,3.65,0.65,12.4
O=S(=O)(F)Cc1ccccc1 [PMSF (Phenylmethylsulfonyl Fluoride)],95.7% and 94.9%,97,100,99.5,99.3,102,102,96.1
COC(=O)c1ccccc1C(=O)OC [Dimethyl phthalate],86.9% and 85.8%,84,85.6,93.4,87.5,85.8,89.5,80.7
COc1cc(C)[nH]c(=O)c1CNC(=O)c1c(C)n([C@H](C)C2CCN(CC(F)(F)F)CC2)c2ccccc12,103% and 99%,110,103,110,97.2,95.3,103,109
O=C(CC1NCCCC1O)Cn1cnc2cc(Br)c(Cl)cc2c1=O (stereo not given) [Halofuginone],6.09% and 15.2%,11,8.89,3.03,0.77,0.52,0.78,5.46
COC1=C[C@@H]2[C@@H]3Cc4ccc(OC)c(O)c4[C@]2(CCN3C)CC1=O [Sinomenine (Cucoline)],103% and 95.1%,90.5,97.9,96.2,89.9,97.3,95,97.8

# From the supplement of paper PMC10981050
